# Experimental data: PubChem BioAssay (NCI)
# This is part of a sample that, as a whole, favours compounds with a hit. Of some 83,000 tested, about 20% had one in any assay.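 Values shown are percent growth following 48 h exposure of cells in 96-well plates to a single concentration of compound; below 10 was considered active.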 Values without a mark were called inactive. The source made the active and inactive calls.
# How the values were obtained:
# Assay in all cases: NCI-60 one-dose screen, 48 h (100 = growth as untreated, 0 = no growth, -100 = all killed)
# Conditions in all cases: 10 µM unless noted
# T-47D breast = tested on: T-47D breast
# BT-549 breast = tested on: BT-549 breast
# MDA-MB-435 melanoma = tested on: MDA-MB-435 melanoma
# SW-620 colon = tested on: SW-620 colon
# MCF7 breast = tested on: MCF7 breast
# HCT-116 colon = tested on: HCT-116 colon
# HCC-2998 colon = tested on: HCC-2998 colon
# KM12 colon = tested on: KM12 colon
Compound,growth (T-47D breast),growth (BT-549 breast),growth (MDA-MB-435 melanoma),growth (SW-620 colon),growth (MCF7 breast),growth (HCT-116 colon),growth (HCC-2998 colon),growth (KM12 colon)
CNc1nc2c(s1)C(c1cc(F)ccc1F)CC(=O)N2 (stereo not given),63.6%,80.5%,-51.6% (active),30.9%,36.5%,53.5%,88.1%,52.9%
Cc1nn(-c2ccccc2)c(-n2ccnc2)c1/C=N/Nc1nc(-c2ccc(F)cc2)cs1,31.1%,75.3%,85.2%,88.4%,72.3%,67.8%,104%,90.4%
CC(=O)N1CCN(c2ccc(OCC3CO[C@](Cn4ccnc4)(c4ccc(Cl)cc4Cl)O3)cc2)CC1 (stereo not given in full),51.1%,54.7%,94%,104%,86.4%,68.4%,85.5%,87%
CN1C(=O)N(C)C2Nn3c(s/c(=C\c4ccccc4)c3=O)=NC21 (stereo not given),98.2%,97.1%,85.9%,96.9%,87.1%,88.8%,104%,97.5%
Cc1cc(=O)oc2cc(OC(=O)N3CCN(C)CC3)ccc12,105%,112%,101%,100%,89.6%,99.4%,110%,101%
NCCCNc1nc2ccccc2c2c(=O)c3cc(C(F)(F)F)ccc3sc12,27.2%,87.7%,-80.9% (active),-74.5% (active),-49.4% (active),-70.4% (active),-84.6% (active),-76.7% (active)
COc1ccc(-c2nc(NCCO)[nH]c(=O)c2C#N)cc1,82.8%,103%,103%,106%,91.9%,102%,103%,95.8%
CS(=O)(=O)Nc1cc(-c2ccc3ncnc(Nc4cccc(Cl)c4F)c3c2)cnc1Cl,-4.02% (active),17.9%,46.2%,46.3%,11%,46.7%,45.3%,69.3%
Oc1ccc(C#CCOc2ccccc2)cc1CNCCN(Cc1ccccn1)Cc1ccccn1,14.4%,37.7%,32.6%,15.6%,4.05% (active),9.79% (active),28.4%,18.9%
CCc1ccccc1-n1c(N)c(C#N)c(-c2ccc(Cl)cc2)c(C#N)c1=O,101%,173%,119%,102%,103%,103%,107%,95.8%
COc1ccc(CNC(=O)[C@H](O)[C@@H](N)Cc2ccccc2)cc1,110%,109%,104%,104%,94.5%,109%,105%,101%
CCCCCCCCCCCCCCCCCCOc1ccc(CC(=O)OCC[N+](C)(C)C)cc1,99.5%,95.8%,100%,99.9%,95.8%,93%,95.4%,96.8%
N#Cc1c(-c2ccccc2)nc(SCC(=O)Nc2nc(-c3ccc(Cl)cc3)cs2)[nH]c1=O,81.8%,93.6%,99.6%,113%,91.7%,81.8%,81.5%,103%
O=C(N/N=C/c1ccc(Cl)cc1)c1ccc(C(F)(F)F)nc1Nc1cccc(C(F)(F)F)c1,3.73% (active),9.33% (active),34.8%,8.01% (active),0.997% (active),-33.6% (active),-38.9% (active),8.69% (active)
CCc1ccc(Oc2c(-c3ccc(OCc4ccc(Cl)cc4)cc3O)n[nH]c2C(F)(F)F)cc1,-2.85% (active),34.7%,7.72% (active),17.4%,4.9% (active),-5.05% (active),62.2%,19.5%
COc1ccc(CNC(=O)C(=O)[C@H](Cc2ccccc2)NC(=O)c2[nH]c3ccccc3c(=O)c2C)cc1,101%,115%,100%,97.3%,94.3%,101%,110%,101%
COc1ccc(C(=O)n2nc(-c3ccccc3)nc2N)cc1OC,56.4%,94.6%,109%,90.3%,44.3%,98.2%,97.9%,85.8%
CCc1ccc(Oc2c(-c3ccc(OCc4ccc(Cl)cc4)cc3O)nn(C)c2C(F)(F)F)cc1,-8.15% (active),-12% (active),1.36% (active),7.28% (active),6.53% (active),-62.4% (active),12.8%,-5.25% (active)
CCOC(=O)NCCc1ccccc1,106%,108%,108%,99.2%,99.1%,108%,90.3%,108%
CC(=O)CC(c1ccccc1)c1c(C)[nH]c2ccccc12 (stereo not given),99.5%,112%,100%,92.1%,96.2%,89.6%,110%,100%
CCOC(=O)c1nc(Nc2ccc(C(C)=O)cc2)sc1C,93%,106%,100%,101%,92.9%,99.8%,114%,101%
O=C(CCCCCCSc1nc(-c2ccccc2)cc(-c2ccccc2)n1)NO,-11.1% (active),30.9%,17.3%,8.47% (active),16.1%,11.6%,63.4%,50.7%
CNC(=O)c1[nH]cc(-c2ccccc2)c1-c1cc(OC)c2c(c1OC)OCO2,88.7%,95.6%,102%,99.9%,99.9%,99.5%,102%,96.9%
Nc1nc(Cl)cc(=O)n1Cc1ccccc1,83.4%,102%,92.6%,105%,98.1%,95.2%,89.4%,101%
CN(C)CC#Cc1ccc2ncc(C#N)c(Nc3ccc(F)c(Cl)c3)c2c1,44%,51.1%,65.3%,57.3%,79.4%,40.7%,60.3%,79.7%
Nc1nn(C(=O)Nc2ccc(Cc3ccccc3)cc2)c2ccc(Cl)cc12,41.4%,55.9%,53.3%,81.8%,20.7%,42.5%,2.27% (active),66.2%
COc1cc(OCc2cccc(-c3ccc(C(O)c4nccs4)cc3)c2C)cc(OC)c1CNCCNC(C)=O (stereo not given),90.8%,102%,98.5%,97.8%,89.9%,94%,124%,101%
O=c1ccc(N=Nc2ccc([N+](=O)[O-])cc2)ccc1O,16.8%,97.3%,21.8%,15.4%,7.16% (active),32.3%,22.3%,16.7%
CCCCNC(=O)Oc1ccc(/C(=C(\C)c2ccc(Cl)cc2)c2ccc(OCCN3CCCCC3)cc2)cc1,47%,86.5%,74.2%,83.6%,32.3%,53.6%,87.8%,67.1%
COc1cc(CNS(=O)(=O)c2ccc(C)cc2)ccc1OCc1cn(-c2ccccc2)nn1,66.5%,88.1%,99.9%,98.9%,92.7%,85.1%,117%,99.4%
